Screening data from PubChem BioAssay.
L3MBTL1 inh = L3MBTL1 (human) inhibition | AlphaScreen L3MBTL1–H3K9me1 peptide binding | Potency, µM (series often up to 57.1 µM), without a hit: at the top dose activity, negative = inhibition, hits mostly inhibitors | 230,000 compounds, 0.66% hits | AID 485360; also: % is scaled to controls: 0 for no effect and ±100 for the full control effect; nearly all actives have a fitted effect of over 60% in size
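AlphaScreen assay: L3MBTL1 (50 nM final) was preincubated 30 min at room temperature with biotinylated H3(1-15)K9me1 peptide (75 nM final), then 30 min with library compounds; streptavidin donor and nickel chelate acceptor beads (10 ug/mL final) added, 30 min dark.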
BAZ2B inh = BAZ2B (human) inhibition. Q9UIF8. AlphaScreen BAZ2B-H3K14Ac peptide displacement. Potency, µM (titrated, usually from 114 µM), for the others: at the highest dose activity change, negative = inhibition, most hits filed as inhibitors. 360,000 compounds, 4.4% hits. AID 504333; also: % is scaled to controls: 0 for no effect and ±100 for the full control effect; nearly all actives have a fitted effect of over 60% in size
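AlphaScreen displacement of biotin-H3(5-23)K14Ac peptide (50 nM final) from BAZ2B (50 nM final) in PBS pH 7.4, 0.01% Tween-20; complex preformed 30 min RT, then compounds (top 110 uM) 30 min RT, beads 20 min dark.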
G9a inh = inhibitors of human histone lysine methyltransferase G9a; Q96KQ7; G9a H3K9 monomethylation, AlphaScreen, 2 h; Potency, µM (titrated, usually from 102 µM), inactives show at the highest dose activity, negative = inhibition, actives largely listed as inhibitors; 350,000 compounds, 8.8% hits; also: % is scaled to controls: 0 for no effect and ±100 for the full control effect; nearly all actives have a fitted effect of over 75% in size
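Signal arises when biotinylated H3K9 peptide, once monomethylated, bridges streptavidin donor and antibody-captured acceptor beads. Enzyme at 20 nM was preincubated 15 min with test compounds; peptide 500 nM and SAM 20 uM then reacted for 2 h.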
JMJD2A Tudor inh = JMJD2A Tudor domain (human) inhibition | Potency, µM (highest dose often 114 µM), without a hit: at the top dose activity change, negative = inhibition, usual class: inhibitors | AlphaScreen JMJD2A-Tudor / H3K4me3 peptide binding | O75164 | 390,000 compounds, 4.4% hits; also: % is scaled to controls: 0 for no effect and ±100 for the full control effect; nearly all actives have a fitted effect of over 50% in size
GLS inhibitor = glutaminase GLS (human) inhibition. Potency, µM (top dose mostly 45.5 µM), inactives show top-dose activity change, negative = inhibition, usual class: inhibitors. AID 624170. O94925. GLS enzymatic activity, qHTS titration. 410,000 compounds, 0.21% hits; also: % is scaled to controls: 0 for no effect and ±100 for the full control effect
Target sequence (O94925 whole entry, looked up): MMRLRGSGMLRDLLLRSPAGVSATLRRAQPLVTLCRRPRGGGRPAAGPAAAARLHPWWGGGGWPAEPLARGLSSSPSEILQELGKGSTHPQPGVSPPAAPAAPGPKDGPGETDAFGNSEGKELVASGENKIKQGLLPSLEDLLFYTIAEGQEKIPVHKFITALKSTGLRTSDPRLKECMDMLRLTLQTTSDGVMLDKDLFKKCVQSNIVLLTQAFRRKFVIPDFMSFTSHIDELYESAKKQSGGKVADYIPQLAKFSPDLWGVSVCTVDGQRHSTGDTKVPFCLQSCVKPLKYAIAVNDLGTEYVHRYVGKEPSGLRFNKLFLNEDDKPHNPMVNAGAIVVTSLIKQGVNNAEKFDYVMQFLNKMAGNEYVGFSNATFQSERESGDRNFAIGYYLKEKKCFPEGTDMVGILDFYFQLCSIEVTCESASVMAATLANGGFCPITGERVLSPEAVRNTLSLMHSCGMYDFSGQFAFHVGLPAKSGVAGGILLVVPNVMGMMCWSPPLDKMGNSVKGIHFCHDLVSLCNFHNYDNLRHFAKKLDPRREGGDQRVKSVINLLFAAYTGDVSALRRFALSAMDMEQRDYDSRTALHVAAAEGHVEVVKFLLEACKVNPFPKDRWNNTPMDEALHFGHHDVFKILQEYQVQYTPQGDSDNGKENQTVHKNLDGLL
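Read-out is an Amplex red fluorescence increase coupled through glutamate oxidase and HRP, measured before and after 30 min room-temperature incubation. hKGA is in 45 mM KH2PO4 (pH 8.2) with 0.02% Tween-20; glutamine added as 1mM solution.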
HP1b chromo inh = blocks HP1-beta chromodomain binding to methylated histone tails | Potency, µM (top dose mostly 114 µM), without a hit: at the highest dose activity change, negative = inhibition, actives largely listed as inhibitors | AlphaScreen HP1-beta / biotin-H3K9me3 peptide binding | 390,000 compounds, 0.56% hits | P83916 | AID 540317; also: nearly all actives have a fitted effect of over 70% in size
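AlphaScreen: HP1-beta (50 nM) preformed 30 min with biotin-H3(1-18)K9me3 peptide (50 nM) in PBS pH 7.4, 0.01% Tween-20. Compound added for 30 min at RT, then streptavidin donor/nickel chelate acceptor beads (10 ug/mL) for 30 min.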
* marks the source's active call; other numbers are inactive results; ? = inconclusive; . = no result given; [ ] = remark or other dose. An excerpt weighted towards active compounds, which were near 10% of everything screened. Calls follow the shape of the dose curve; as a rule, active = well fitted curve in the direction sought with a large enough effect; inconclusive = small, poorly fitted or top-dose-only effect, or another doubt; inactive = no such curve, though single readings can be large; an effect the other way counts as inactive or inconclusive. Potency is read from the fitted curve at half-maximal effect.

SMILES | L3MBTL1 inh | BAZ2B inh | G9a inh | JMJD2A Tudor inh | GLS inhibitor | HP1b chromo inh
CC1(C)CC(=O)C(=CN2CCN(C(=O)c3ccco3)CC2)C(=O)C1 | 0% | 3% | ? | -1% | 22% | 51%
CCOc1ccc(-c2cc(C(=O)NCCc3ccccc3)c3c(-c4ccc(C)cc4)[nH]nc3n2)cc1 | . | 25% | 13%[59 µM] | -1% | 4% | 38%
Cc1ccc(-n2c(N)c(C(=O)N3CCCCC3)sc2=S)cc1 | . | ? | 8.9µM* | ? | -15% | 16µM*
Cc1nn(-c2ccccc2)c(Cl)c1/C=N/Nc1nc2ccccc2n1C | -1% | -38% | 50µM* | -34% | -2% | 26%
O=C(OCC#CCSc1nnc(-c2cccc3ccccc23)o1)c1ccc(SC(F)(F)F)cc1 | . | . | . | 23% | . | .
CN(Cc1ccco1)c1cc(-c2ccoc2)ncn1 | . | . | -24%[0.501 µM] | . | . | .
CC(=O)Nc1ccc(/C=N/Nc2nc3ccccc3[nH]2)cc1 | -4% | -8% | -35% | -30% | 18% | 18%
C/C(=N\NC(=O)c1cccc2ccccc12)c1ccccn1 | . | 16µM* | . | 56µM* | 0% | 16%
COc1cc(OC)cc(C(=O)N2CCN(C(=O)c3ccc(-c4ccccc4)cc3)CC2)c1 | 1% | -20% | ? | -11% | 0% | 20%
CC(C)CN(C(=O)CN(C)C(=O)Cc1ccc(Cl)cc1)c1c(N)n(CC(C)C)c(=O)[nH]c1=O | 9% | 2% | -40% | -15% | -1% | 15%
CC(Sc1nc(N2CCOCC2)c2c(c1C#N)CC(C)(C)OC2)C(=O)Nc1ccccc1 (stereo not given) | 5% | -5% | 5.6µM* | -19% | -16% | 7%
Cn1c(CCNC(=O)c2ccccc2Cl)n[nH]c1=S | 15% | 4% | -18%[12.7 µM] | 45µM* | 9% | 9%
CCC(=O)Nc1ccc2nc(SCCOc3ccc(C)cc3OC)sc2c1 | . | -23% | 5%[59 µM] | 5% | 5% | 30%
O=C(Nc1cccc(OCc2cc(=O)n3ccccc3n2)c1)Nc1cccc(C(F)(F)F)c1 | . | 2% | 2%[59 µM] | -8% | -5% | 18%[57 µM]
Nc1ccc(NC(=O)c2cccs2)c(Cl)c1 | -3% | -8% | -21% | -7% | 34% | 13%
Cc1nc(-c2cccc(C(F)(F)F)c2)sc1C(=O)O | 3% | ? | 56µM* | -9% | 7% | 3%
COc1ccccc1C(=O)NCCNC(=O)c1ccco1 | 25% | 1% | -7%[59 µM] | 25µM* | 27% | ?
Cc1ccc2cc(C(c3nnnn3Cc3ccccc3)N3CCc4ccccc43)c(=O)[nH]c2c1 (stereo not given) | . | ? | 9%[12.7 µM] | ? | 0% | -3%
O=C1C(NS(=O)(=O)c2cccs2)=C(N2CCN(c3cccc(Cl)c3)CC2)C(=O)c2ccccc21 | . | 8.9µM* | ? | 7.1µM* | 7% | ?
O=C(c1cccnc1)N1CCN(Cc2cccc(F)c2)CC1 | . | 32µM* | 3.2µM* | 1.6µM* | 11% | 45µM*
Cc1ccc(F)c(C2C3C=CCCC3(C)C(=O)N2Cc2ccccc2)c1 (stereo not given) | . | . | . | -3% | . | 36%
O=C(O)Cn1cc(/C=N/NC(=O)c2cc3cc(Br)ccc3o2)c2ccccc21 | . | 50µM* | -35% | 7% | -2% | 43%
COCCN1Cc2cc3cc(C)ccc3nc2SC1=Nc1ccc(OC)cc1 | -14% | -34% | 45µM* | -26% | 0% | 28%
Cc1ccc2cc(C(c3nnnn3Cc3ccccc3)N3CCc4ccccc43)c(=O)[nH]c2c1C (stereo not given) | . | 6% | 20µM* | -21% | -8% | 45%
Cc1ccc(N=C/C(C(=O)C(F)(F)F)=C(\O)c2ccco2)cc1Cl | 13% | 0% | 45µM* | ? | 7% | 29%
COc1cc(Cl)c(NC(=O)c2cc3ccccn3n2)c(OC)c1 | . | -2% | 1%[59 µM] | -17% | -10% | 20%
COCCCNC(=O)C1CCN(c2cc(C)nc3c(-c4ccc(OC)c(OC)c4)c(C)nn23)CC1 | . | -23% | -34%[59 µM] | -9% | -14% | 48%
CCNc1nc(NC(C)C)nc(NC(C)(C)C)n1 | 8% | -8% | . | -1% | 1% | 24%
